Measurements reported in ChEMBL document CHEMBL1961873, “Compounds: GSK PKIS; Assays: Nanosyn kinase panel” (2012).

Key:
[1] = target: CDK3/Cyclin E (Homo sapiens) (UniProt P24864+Q00526); details: at 1 µM;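 note: each figure is a mean percent inhibition of the CDK3/cyclin E complex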
[2] = target: Cyclin-dependent kinase 4 (Homo sapiens) (UniProt P11802); details: at 0.1 µM
[3] = target: Cyclin-dependent kinase 4 (Homo sapiens) (UniProt P11802); details: at 1 µM
[4] = target: Cyclin-dependent kinase 5 (Homo sapiens) (UniProt Q00535); details: at 0.1 µM
[5] = target: Cyclin-dependent kinase 5 (Homo sapiens) (UniProt Q00535); details: at 1 µM
[6] = target: Cyclin-dependent kinase 6 (Homo sapiens) (UniProt Q00534); details: at 0.1 µM
[7] = target: Cyclin-dependent kinase 6 (Homo sapiens) (UniProt Q00534); details: at 1 µM
[8] = target: Dual specificity protein kinase CLK2 (Homo sapiens) (UniProt P49760); details: at 0.1 µM
[9] = target: Dual specificity protein kinase CLK2 (Homo sapiens) (UniProt P49760); details: at 1 µM
[10] = target: Dual specificity protein kinase CLK3 (Homo sapiens) (UniProt P49761); details: at 0.1 µM
Chain of Dual specificity protein kinase CLK3 (Homo sapiens) (P49761 whole entry, looked up): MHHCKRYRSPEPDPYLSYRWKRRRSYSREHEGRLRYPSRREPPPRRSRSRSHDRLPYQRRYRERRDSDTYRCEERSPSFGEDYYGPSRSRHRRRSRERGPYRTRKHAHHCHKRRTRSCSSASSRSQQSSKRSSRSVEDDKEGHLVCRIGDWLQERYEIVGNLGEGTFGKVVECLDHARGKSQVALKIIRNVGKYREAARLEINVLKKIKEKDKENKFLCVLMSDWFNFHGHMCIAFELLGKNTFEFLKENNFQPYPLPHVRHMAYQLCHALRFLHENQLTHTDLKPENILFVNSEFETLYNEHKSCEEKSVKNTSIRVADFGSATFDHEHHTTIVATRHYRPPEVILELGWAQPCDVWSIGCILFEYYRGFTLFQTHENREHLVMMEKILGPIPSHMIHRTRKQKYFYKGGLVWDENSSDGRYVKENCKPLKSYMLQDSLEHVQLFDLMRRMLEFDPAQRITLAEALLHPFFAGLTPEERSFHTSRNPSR

Chain of Cyclin-dependent kinase 5 (Homo sapiens) (Q00535 whole entry, looked up): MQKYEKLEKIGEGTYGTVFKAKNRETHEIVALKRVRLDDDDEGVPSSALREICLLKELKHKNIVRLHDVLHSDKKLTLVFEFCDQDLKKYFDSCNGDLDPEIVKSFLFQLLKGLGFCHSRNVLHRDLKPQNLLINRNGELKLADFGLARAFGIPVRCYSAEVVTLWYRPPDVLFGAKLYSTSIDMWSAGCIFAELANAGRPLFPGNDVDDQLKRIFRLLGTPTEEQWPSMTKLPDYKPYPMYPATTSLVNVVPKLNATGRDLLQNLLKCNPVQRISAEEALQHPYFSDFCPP
Chain of Dual specificity protein kinase CLK2 (Homo sapiens) (P49760 whole entry, looked up): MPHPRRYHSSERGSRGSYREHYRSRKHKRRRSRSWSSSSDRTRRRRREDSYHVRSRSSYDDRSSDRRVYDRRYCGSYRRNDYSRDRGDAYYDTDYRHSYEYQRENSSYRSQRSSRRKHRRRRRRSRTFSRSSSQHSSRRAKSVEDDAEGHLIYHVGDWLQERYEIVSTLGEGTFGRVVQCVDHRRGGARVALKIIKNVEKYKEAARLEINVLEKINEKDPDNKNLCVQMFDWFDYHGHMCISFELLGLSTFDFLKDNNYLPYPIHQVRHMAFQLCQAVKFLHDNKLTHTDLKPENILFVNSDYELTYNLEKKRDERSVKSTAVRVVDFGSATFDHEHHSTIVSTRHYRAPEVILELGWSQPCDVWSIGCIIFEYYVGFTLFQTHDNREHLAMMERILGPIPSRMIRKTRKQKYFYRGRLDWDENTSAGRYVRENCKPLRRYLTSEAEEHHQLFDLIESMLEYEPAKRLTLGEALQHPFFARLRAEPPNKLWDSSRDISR
Chain of Cyclin-dependent kinase 6 (Homo sapiens) (Q00534 whole entry): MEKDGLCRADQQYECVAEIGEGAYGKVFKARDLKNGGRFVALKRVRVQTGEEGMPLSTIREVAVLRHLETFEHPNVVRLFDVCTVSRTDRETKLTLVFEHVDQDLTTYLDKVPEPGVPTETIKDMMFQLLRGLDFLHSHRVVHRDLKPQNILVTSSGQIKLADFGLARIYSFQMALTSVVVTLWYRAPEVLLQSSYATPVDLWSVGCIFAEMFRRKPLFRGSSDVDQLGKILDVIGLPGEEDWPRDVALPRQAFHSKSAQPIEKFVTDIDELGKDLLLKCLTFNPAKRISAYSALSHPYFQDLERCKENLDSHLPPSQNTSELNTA
Chain of Cyclin-dependent kinase 4 (Homo sapiens) (P11802 whole entry): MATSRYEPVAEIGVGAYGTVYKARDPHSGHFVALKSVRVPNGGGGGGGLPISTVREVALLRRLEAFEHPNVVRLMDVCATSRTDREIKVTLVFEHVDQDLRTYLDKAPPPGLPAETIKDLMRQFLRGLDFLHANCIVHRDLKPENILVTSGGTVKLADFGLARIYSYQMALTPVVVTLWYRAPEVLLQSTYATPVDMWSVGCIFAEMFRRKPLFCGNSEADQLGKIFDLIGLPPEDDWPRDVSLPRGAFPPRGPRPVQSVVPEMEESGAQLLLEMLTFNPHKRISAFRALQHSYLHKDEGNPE
Chain of CDK3/Cyclin E (Homo sapiens) (P24864 whole entry, looked up): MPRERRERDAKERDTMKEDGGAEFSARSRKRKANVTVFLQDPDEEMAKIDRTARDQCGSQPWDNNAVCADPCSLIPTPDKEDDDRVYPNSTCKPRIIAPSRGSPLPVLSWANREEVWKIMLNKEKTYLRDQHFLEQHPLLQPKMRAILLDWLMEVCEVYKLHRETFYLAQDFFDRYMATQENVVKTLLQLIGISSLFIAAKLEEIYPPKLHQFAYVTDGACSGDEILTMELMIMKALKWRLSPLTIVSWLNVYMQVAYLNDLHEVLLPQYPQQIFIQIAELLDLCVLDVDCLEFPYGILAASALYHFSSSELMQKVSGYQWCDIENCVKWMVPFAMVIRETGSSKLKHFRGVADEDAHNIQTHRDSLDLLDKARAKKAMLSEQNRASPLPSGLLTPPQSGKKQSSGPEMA
Chain of CDK3/Cyclin E (Homo sapiens) (Q00526 whole entry, looked up): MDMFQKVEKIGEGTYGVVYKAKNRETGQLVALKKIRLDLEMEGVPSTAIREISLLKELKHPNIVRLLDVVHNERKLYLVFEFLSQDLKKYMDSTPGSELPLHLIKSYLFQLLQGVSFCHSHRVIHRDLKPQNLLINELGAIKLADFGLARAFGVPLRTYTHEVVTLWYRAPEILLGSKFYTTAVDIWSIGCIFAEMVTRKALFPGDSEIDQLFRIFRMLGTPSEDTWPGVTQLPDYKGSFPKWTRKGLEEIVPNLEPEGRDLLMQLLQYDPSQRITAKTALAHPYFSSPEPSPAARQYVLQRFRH

| Structure (SMILES) | inhibition [1] | inhibition [2] | inhibition [3] | inhibition [4] | inhibition [5] | inhibition [6] | inhibition [7] | inhibition [8] | inhibition [9] | inhibition [10] |
| --- | --- | --- | --- | --- | --- | --- | --- | --- | --- | --- |
| NS(=O)(=O)c1ccc(N/N=C2\C(=O)Nc3ccc(C(=O)NCCc4c[nH]cn4)cc32)cc1 | 81.3% | 14.4% | 56.4% | 48.3% | 84.4% | 14.9% | 55.9% | 46.5% | 91.9% | 4.48% |
| CCCN1CCC=C(c2ccc(Nc3nc(Nc4ccccc4C(N)=O)c4cc[nH]c4n3)c(C)c2)C1 | 4.3% | 4.35% | 10.9% | 1.88% | 9.85% | 0.69% | 5.64% | 38.2% | 88.9% | -0.17% |
| Fc1cccc(COc2ccc(Nc3ncnc4cc(-c5ccc[nH]5)sc34)cc2Cl)c1 | -1.23% | -1.38% | 1.79% | -2.8% | -0.09% | -9.87% | -4.56% | 0.06% | -0.33% | -2.46% |
| CC(=O)Nc1cccc(C#Cc2cncnc2Nc2ccc(OCc3cccc(F)c3)c(Cl)c2)n1 | -0.89% | -1.95% | -1.42% | 0.24% | 1.19% | -1.85% |  | 0.62% | 0.84% | -0.78% |
| Cc1cccc(-c2n[nH]cc2-c2ccc3ncccc3n2)n1 | -2.25% | -0.55% | 2.39% | -0.23% | 0.38% | -3.86% | 0.55% | -0.31% | 3.44% | 0.37% |
| CCn1c(-c2nonc2N)nc2c(C#CC(C)(C)O)nc(OC[C@@H](N)c3ccccc3)cc21 | 0.99% | -0.22% | 0.8% | 0.35% | 0.49% | -0.27% | -0.99% | 0.81% | 2.4% | -0.31% |
| COC(=O)Nc1nc2cc(Oc3ccc(NC(=O)Nc4cccc(C(=O)O)c4)cc3)ccc2[nH]1 | -0.13% | -1.05% | 2.01% | -1.87% | -0.58% | 4.45% | 2.67% | 2.17% | 0.77% | -3.22% |
| CN1CCC(C(=O)Nc2n[nH]c3nnc(-c4ccccc4)cc23)CC1 | 5.97% | 8.86% | 29.4% | 1.11% | 3.61% | 7.11% | 21.4% | 1.34% | 2.3% | 1.91% |
| COc1ccc(-c2coc3ncnc(N)c23)cc1 | 0.08% | 4.16% | 5.78% | 2.66% | 3.84% |  | 3.88% | 3.15% | 3.42% | 1.07% |
| COc1ccc(-c2ccncc2)cc1C(N)=O | -1.43% | 3.41% | 3.66% | 0.56% | 1.7% | -5.08% | 0.48% | 0.6% | 2.96% | 2.01% |
| c1cnn2ncc(-c3ccnc(Nc4ccc5c(c4)OCCO5)n3)c2c1 | 85.6% | 51.9% | 85.7% | 57.4% | 90.4% | 46.5% | 85% | 90.1% | 97.6% | 12.6% |
| O=C1Nc2ccc(C(=O)c3ccco3)cc2C1=Cc1cc(Cl)c(O)c(Cl)c1 | -0.28% | 3.32% | 7.07% | 1.97% | 6.39% | 3.35% | 7.37% | 64.6% | 95.7% | 22.3% |
| CCn1c(-c2nonc2N)nc2c(N3CCCC3)nccc21 | -0.6% | 15.6% | 4.7% | 1.73% | 4.5% | -2.76% | 2.52% | -0.76% | -0.67% | 1% |
| CCn1c(-c2nonc2N)nc2ccncc21 | -0.78% | 1.15% | 3.35% | 0.45% | 1.71% |  | -1.56% | 3.93% | 3.92% | -0.93% |
| Nc1nc(-c2ccccn2)c(-c2ccc3ncccc3n2)s1 | 0.5% | 3.41% | 4.48% | 1.28% | 2.86% | 6.73% | 7.75% | -0.01% | 0.69% | 2.95% |
| COc1ccc(COc2ccc(Cc3cnc(N)nc3N)cc2OC)cc1 | 1.92% | 1.7% | 3.6% | 2.15% | 2.03% | 1.93% | 3.33% | 2.03% | 1.66% | -0.25% |
| Cc1ccc(C(=O)NC2CCCCC2)cc1-c1ccc(C(=O)NCC2CC2)cc1 | 0.7% | 2.37% | 2.51% | 1.19% | 1.18% | 3.79% | 0.76% | 2.01% | 2.19% | 0.94% |

| Structure (SMILES) | inhibition [1] | inhibition [2] | inhibition [3] | inhibition [4] | inhibition [5] | inhibition [6] | inhibition [7] | inhibition [8] | inhibition [9] | inhibition [10] |
| --- | --- | --- | --- | --- | --- | --- | --- | --- | --- | --- |
| O=C(Nc1n[nH]c2nc(-c3ccco3)c(Br)cc12)C1CC1 | 2.69% | 2.78% | 8.19% | 0.87% | 3.63% | -1.81% | 12.9% | 1.95% | 2.79% | 0.97% |
| N#Cc1c(NC(=O)c2cccc3ccccc23)sc2c1CCCC2 | -0.77% | 3.82% | 6.92% | 1.3% | 5.67% |  | 4.55% | 1.29% | 0.3% | 0.63% |
| Cc1nn(C)c2cc(N(C)c3ccnc(Nc4cccc(S(N)(=O)=O)c4)n3)ccc12 | -0.68% | 1.72% | 4.46% | 0.41% | 2.78% |  | -0.34% | 0.73% | 0.86% | 1.2% |
| CS(=O)(=O)CCNCc1ccc(-c2ccc3ncnc(Nc4ccc(OCc5ccccc5)c(Cl)c4)c3c2)o1 | -1.2% | -0.14% | 4.1% | 2.15% | 3.8% | -5.27% | -2.22% | 2.2% | 1.75% | 0.36% |
| COC(=O)Nc1nc2cc(Oc3cccc(NC(=O)Nc4cc(C(F)(F)F)ccc4F)c3)ccc2[nH]1 | -1.48% | 1.83% | 2.11% | 0.65% | 1.39% | -5.71% | 1.18% | -0.8% | 1.04% | -0.93% |
| COc1ccccc1Nc1ncc(-c2ccccc2)o1 | -1.14% | 0.89% | 2.21% | 0.04% | 1.68% | -0.22% | -0.99% | 0.98% | 0.86% | 1.23% |
| CC(C)=Cc1cccc2c1/C(=N/Nc1ccc(S(N)(=O)=O)cc1)C(=O)N2 | 99.1% | 34.3% | 68.9% | 39.7% | 73.3% | 63.6% | 91.4% | 1.69% | 7.38% | -6.71% |
| COc1cccc(-n2ncc3c(N/N=C/c4cccc(F)c4)ncnc32)c1 | 5.59% | 0.03% | 22.1% | 3.4% | 34.2% | -5.64% | 17.1% | 2.25% | 1.15% | -2.19% |
| CCCN1CCC(Oc2cc(Nc3nc(Nc4cccc(F)c4C(N)=O)c4cc[nH]c4n3)c(OC)cc2Cl)CC1 | 1.54% | 0.37% | 3.08% | 0.2% | 0.45% | 0.9% | 2.04% | 9.9% | 49.3% | 0.11% |
| CS(=O)(=O)CCNCc1ccc(-c2ccc3ncnc(Nc4ccc(OCc5cccc(F)c5)c(C(F)(F)F)c4)c3c2)o1 | -2.95% | 2.52% | 2.44% | 0.38% | 0.07% |  | -2.6% | 0.58% | 0.13% | 1.49% |
| COc1ccc2cc(-c3c(-c4ccncc4)nc(-c4ccc([S+](C)[O-])cc4)n3C)ccc2c1 (centres undefined) | -0.42% | 2.74% | 2.79% | 0.96% | 1.53% | -3.35% | -1.41% | 0.22% | 1.33% | 0.91% |
| O=C1NC(=O)C(N2CCc3ccccc32)=C1c1ccc(Cl)cc1 | 0.23% | 3.68% | 5.74% | 2.06% | 2.74% | -3.76% | 5.39% | -0.03% | 0.46% | 2.68% |
| NC(=O)c1ccc(-c2nc(-c3ccccn3)c(-c3ccc4c(c3)OCO4)[nH]2)cc1 | -1.06% | 1.33% | 1.94% | 0.55% | 0.87% | 1% | -1.82% | 1.23% | 1.07% | -1.49% |
| NCc1ccc(-c2nc(-c3ccc(Cl)c(O)c3)c(-c3ccncc3)[nH]2)cc1 | -2.19% | 1.89% | 3.19% | 1.65% | 3.47% | -3.35% | 1.53% | 2.01% | 0.72% | 0.63% |
| CS(=O)(=O)CCN(CC#N)Cc1ccc(-c2ccc3ncnc(Nc4ccc(OCc5cccc(F)c5)c(Cl)c4)c3c2)o1 | -2.66% | -2.96% | -1.43% | -3.58% | -2.47% | -5.97% | -4.69% | 1.05% | 0.64% | -3.63% |
| COc1cc2ncn(-c3cc(OCc4ccccc4C(F)(F)F)c(C(N)=O)s3)c2cc1OC | -0.14% | -1.16% | 1.16% | -3.58% | -1.09% | -3.21% | -1.7% | 1.94% | 6.82% | -2.62% |
| Nc1ncnc2occ(-c3ccc(NC(=O)Nc4cccc(C(F)(F)F)c4)cc3)c12 | 16.6% | 3.45% | 6.6% | 0.37% | 4.7% | 1.3% | 2.21% | 0.14% | 2.59% | 1.01% |
